LMNA splice mod: qHTS Assay for Modulators of Lamin A Splicing. HeLa LMNA splicing GFP/RFP minigene ratio, 48 h. Potency, µM (top dose mostly 46.1 µM), without a hit: at the highest dose ratio change, negative = inhibition, hits mostly inhibitors. actives 0.01% (n = 200,000). AID 1487, 2009; active = well fitted inhibition curve with a large enough effect in the signal ratio, with a control signal flat, not every such curve was filed as active; inconclusive = small, poorly fitted or top-dose-only effect, or effect the other way, or a change in a side signal; the % refers to the signal ratio; note: % is set by controls: 0 for no effect and ±100 for the full control effect
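S3 HeLa stable clones carrying a lamin A-EGFP splicing minigene plus DsRed2 were seeded at 600 cells/well in Opti-MEM with 2% FBS, pin-dosed and incubated 48 h at 37°C. Acumen cytometry (488 nm) gave the GFP/RFP total-intensity ratio.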
HttQ103 aggreg: qHTS Multiplex Assay to Identify Dual Action Probes in a Cell Model of Huntington: Aggregate Formation (GFP) | PC12 HttQ103-GFP aggregates, Acumen cytometry, 40 h | Potency, µM (titrated, usually from 46.1 µM), for inactives: at the top dose activity change, negative = inhibition, most hits filed as inhibitors | actives 1.1% (n = 220,000); note: % is set by controls: 0 for no effect and ±100 for the full control effect; nearly all actives have a fitted effect of over 60% in size
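Using laser scanning cytometry, GFP-positive aggregates were counted after lysis of PC12 cells induced with 100 nM tebufenozide to express HTT exon 1 Q103–GFP. Compounds were tested in titration.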
NPSR antagonist: qHTS Assay for Antagonists of the Neuropeptide S Receptor: cAMP Signal Transduction; Q6W5P4; CHO-NPSR cells, cAMP TR-FRET, antagonist mode; Potency, µM (titrated, usually from 38.3 µM), for the others: top-dose activity change, negative = inhibition, most hits filed as inhibitors; actives 1% (n = 220,000); note: % is set by controls: 0 for no effect and ±100 for the full control effect; nearly all actives have a fitted effect of over 50% in size
Target sequence (Q6W5P4 whole entry, looked up): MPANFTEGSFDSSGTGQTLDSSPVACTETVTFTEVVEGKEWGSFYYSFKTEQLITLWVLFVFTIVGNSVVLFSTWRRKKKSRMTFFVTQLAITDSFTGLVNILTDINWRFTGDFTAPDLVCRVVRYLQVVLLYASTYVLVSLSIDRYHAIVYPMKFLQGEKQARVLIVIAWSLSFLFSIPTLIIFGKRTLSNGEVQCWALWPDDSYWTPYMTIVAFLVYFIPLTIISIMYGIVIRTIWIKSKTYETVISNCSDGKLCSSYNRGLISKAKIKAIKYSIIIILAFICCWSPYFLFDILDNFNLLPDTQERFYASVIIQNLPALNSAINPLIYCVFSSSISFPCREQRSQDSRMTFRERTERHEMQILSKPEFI
HTT ATP protect: qHTS Multiplex Assay to Identify Dual Action Probes in a Cell Model of Huntington: Cytoprotection (ATP); PC12 HTT-Q103 induced, cytoprotection, ATP luminescence, 40 h; Potency, µM (series often up to 56.4 µM), for the others: cytoprotection (ATP increase), actives largely listed as activators; actives 0.14% (n = 230,000); AID 1471, 2008; note: % of control where 0% means no effect; nearly all actives have a fitted effect of over 45% in size
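Readout: ATPlite luminescence (ATP level). Model: stable PC12, inducible Htt exon1 Q103-GFP. Inducer: tebufenozide, 100 nM final. Compounds: dose series. No G418 in medium.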
Epigenetic derep: Quantitative High-Throughput Screen for Regulators of Epigenetic Control. murine LDR cells, GFP reporter derepression, 30 h. actives 0.2% (n = 280,000). Potency, µM (top dose mostly 53.9 µM), for the others: at the top dose GFP activation, most hits filed as activators. AID 1865, 2009; note: % of control where 0% means no effect; nearly all actives have a fitted effect of over 60% in size
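In this reporter-derepression format, murine cells bearing a silenced integrated CMV-GFP locus incubate with test compound (30 h, 37 C), then are washed and imaged; fluorescent objects of 20–120 um count as induced cells.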
Numbers without * were called inactive; ? = inconclusive; . = not tested or not shown; [ ] = remark or other dose. An excerpt weighted towards active compounds, which were near 1.5% of everything screened. Unless noted, calls come from the whole dose curve; as a rule, active = well fitted curve in the direction sought with a large enough effect; inconclusive = small, poorly fitted or top-dose-only effect, or another doubt; inactive = no such curve, though single readings can be large; an effect the other way counts as inactive or inconclusive. Potency is the fitted concentration of half-maximal effect.

SMILES	LMNA splice mod	HttQ103 aggreg	NPSR antagonist	HTT ATP protect	Epigenetic derep
OC[C@H]1O[C@@H](n2cnc3c(NCc4ccccc4)ncnc32)[C@H](O)[C@@H]1O	.	.	.	-41.5%[1.9 µM]	2.4%
C=CCSC(=C(C#N)C#N)c1cc2c([nH]1)CCCC2	?	?	12.6µM*	11.2µM*	10.9%
CCN1/C(=C/c2ccc3cc(C)ccc3[n+]2CC)Sc2ccccc21	?	0.355µM*	10µM*	-68.4%[10 µM]	?
O=c1c2sc3ccccc3c2n(Cc2cccc(Cl)c2)c(=O)n1Cc1ccco1	.	.	.	.	-0.9%
O=C1N/C(=N\N=C\c2ccccn2)SC1Cc1cccc(SC(F)F)c1 (configuration not stated)	?	5.62µM*	?	-77.7%[10 µM]	0.0%
Cn1c(SCC(=O)Nc2nccs2)nnc1-c1ccncc1	8.0%	-12.9%	-6.4%[46.1 µM]	9.6%	-0.9%
O=C(Nc1cccnc1)C1(F)C(F)(F)C(F)(F)C(F)(F)C(F)(F)C1(F)F	6.3%	6.31µM*	?	-53.8%	0.0%
CC(C)CN1C(=S)SC(C)(C)C1n1oc(=O)n(-c2ccc(Cl)cc2)c1=O (configuration not stated)	-14.9%	25.1µM*	?	-24.6%	-0.8%
Cc1cccc(N=c2oc3cc(O)ccc3cc2C(N)=O)c1	?	8.91µM*	-12.6%[46.1 µM]	-40.3%	-1.0%
CCCC[n+]1ccn(-c2nc3ccccc3nc2[N-]S(=O)(=O)c2ccccc2)c1	-2.9%	-18.5%	-20.7%[46.1 µM]	-3.0%[10 µM]	-0.3%
O=C(c1cn(CCOc2ccc(Cl)cc2)c2ccccc12)C1CCCCC1	.	.	.	.	0.8%
C/C(=N\NC(=O)c1ccccc1F)c1ccc2c(c1)Nc1ccccc1S2	-4.0%	17.1%	-39.3%	-16.0%[10 µM]	11.2µM*
COc1ccccc1Oc1nc2c(C)cccn2c(=O)c1/C=C(\C#N)c1nc2ccccc2[nH]1	.	.	.	.	12.6µM*
O=S(=O)(c1ccc2ccccc2c1)n1nc(-c2ccco2)nc1NCc1cccc(Cl)c1	-2.0%[46 µM]	.	.	.	-1.6%
COc1ccc(-c2ccc3c(N)c(C(=O)Nc4ccc(C(F)(F)F)cc4)sc3n2)cc1OC	.	.	.	.	0.0%
Cn1ncc(Oc2ccc([N+](=O)[O-])cc2)c(Cl)c1=O	.	7.0%[9.22 µM]	-4.5%	-4.4%[10 µM]	-0.1%
CCC(C)Cn1c(C)nc2ccccc21 (configuration not stated)	?	20µM*	9.6%[46.1 µM]	-30.7%	-1.8%
Cc1cccc(C(=O)NCC(c2ccco2)S(=O)(=O)c2cccs2)c1 (configuration not stated)	0.4%[46 µM]	.	.	.	1.0%
Cc1ccc2nc(-c3ccc(C)s3)c(Nc3ccc4c(c3)OCCO4)n2c1	.	.	.	.	16.6%
CC1(C)O[C@@H]2C[C@H]3[C@@H]4CCC5=CC(=O)C=C[C@]5(C)[C@@]4(F)[C@@H](O)C[C@]3(C)[C@]2(C(=O)CO)O1	?	-16.3%	-13.3%	.	-1.0%
O=S(=O)(Nc1ccc(-c2csc(-c3ccccc3)n2)cc1)c1ccc(F)cc1	?	-32.8%	?	7.7%[10 µM]	0.9%
C#CC(=O)N(c1cc(OC)ccc1OC)C(C(=O)NC1CCCC1)c1cccs1 (configuration not stated)	?	?	10µM*	-95.9%	1.1%
O=C(NC1CCCCCC1)C1CCN(C(=O)N2CCOc3ccccc32)CC1	?	.	.	.	0.0%
CC(C)COC(=O)NCCOC(=O)Nc1cccc(Cl)c1	?	10µM*	-9.7%[46.1 µM]	-13.2%[10 µM]	0.0%
COc1ccc2sc(N(Cc3cccnc3)C(=O)c3cccs3)nc2c1	14.1%[46 µM]	.	.	.	3.3%
SMILES	LMNA splice mod	HttQ103 aggreg	NPSR antagonist	HTT ATP protect	Epigenetic derep
O=C(OCC(=O)N1CCc2ccccc21)c1cncc(Br)c1	?	?	-0.7%	2.24µM*	0.0%
CCOC(=O)c1ccc(NC(=O)CSc2nc(-c3ccc(F)cc3)cc(C(F)(F)F)c2C#N)cc1	.	.	.	.	7.08µM*
CCCN(c1ccc(OCC)cc1)c1ncnc2nc[nH]c12	-10.8%	11.2µM*	-19.3%[46.1 µM]	6.1%[10 µM]	-1.6%
COc1ccc(CNC(=O)COC(=O)Cc2ccc(Cl)cc2Cl)cc1	-2.8%	0.562µM*	11.9%	-86.8%[1.9 µM]	1.0%
Cc1ccc2nc(Cl)c3nnnn3c2c1	.	3.55µM*	2.7%	-97.5%[10 µM]	0.1%
CC(=O)c1cccc(NC(=O)NNC(=O)c2ccc(Cl)cc2Cl)c1	.	11.2µM*	15.9%	-23.0%	-1.3%
CC(=O)c1cccc(NC(=O)Cn2cc(C(=O)c3cccc(Cl)c3)c(=O)c3ccc(C)nc32)c1	.	.	.	.	-0.9%
CCOC(=O)/C=c1\s/c(=C\c2sccc2C)c(=O)n1CC(=O)NCc1ccc(C)cc1	?	-13.2%	-31.6%	-60.4%	7.94µM*
CCC(=O)N1CCN(c2ccc(NC(=O)c3ccc([N+](=O)[O-])o3)cc2)CC1	.	-4.6%[9.22 µM]	-55.7%	9.2%[10 µM]	?
Cc1cccc(C(=O)CC(=O)c2cc(Cl)ccc2O)c1	?	12.6µM*	?	-45.2%	5.1%
Cn1cnc2nc(NCCO)nc(NCc3ccccc3)c21	.	.	.	-39.2%	1.9%
CCOC(=O)N1CCC(Nc2ncnc3c2cnn3-c2ccc(C)cc2C)CC1	?	12.6µM*	-19.5%[46.1 µM]	-10.8%	-0.8%
NC(=S)c1cc2ccc(O)cc2oc1=O	0.6%	-15.3%	5.01µM*	-45.2%	1.0%
COCCn1cnc2c(c1=O)c1nc3ccccc3nc1n2/N=C/c1ccco1	.	-11.3%[9.22 µM]	-15.3%	-28.9%[10 µM]	3.0%
O=C(CS(=O)(=O)c1cccc2nsnc12)N1CCN(c2ccccc2)CC1	-7.5%[46 µM]	.	.	.	0.0%
CCC(C)NS(=O)(=O)c1ccc(S(=O)(=O)Nc2cc3c(cc2C(C)=O)OCO3)cc1 (configuration not stated)	?	12.6µM*	-23.5%[46.1 µM]	?	-0.8%
O=C1CN(/N=C\c2ccc([N+](=O)[O-])o2)C(=O)N1	?	.	.	-6.3%[40.3 µM]	1.1%[16.9 µM]
O=C(NNC(=S)NC1CCCCC1)c1ccccc1O	?	10µM*	5.0%	-81.6%	-3.2%
Cc1noc(/C=C/c2ccc(-c3ccccc3Cl)o2)c1[N+](=O)[O-]	-0.5%	15.7%	-4.1%[46.1 µM]	0.6%	7.08µM*
N#Cc1c(C(F)(F)F)cc(-c2cccs2)nc1SCC(=O)Nc1cccc(Br)c1	.	.	.	.	10µM*
CCc1cccc(NC(c2nnc(-c3ccccc3)o2)c2ccc(F)cc2Cl)c1 (configuration not stated)	?	.	.	.	0.8%
O=C(Nc1cccc(S(=O)(=O)N2CCCCCC2)c1)c1cc(=O)c2ccccc2o1	-26.3%[46 µM]	20µM*	-41.6%	-38.9%	-5.1%
CCCc1cc(N2CCN(c3cccc(C)c3C)CC2)n2cnnc2n1	.	.	.	.	-3.4%
COc1ccc(/C=C2\CCc3ccccc3C2=O)cc1Cn1nc(C)cc1C	-17.8%	25.1µM*	?	-14.0%	0.8%

Screens as filed in PubChem.
